Compound activity: PubChem BioAssay, several laboratories
In the library only some 3.2% were active in any assay of this set; here they are far more common.
PriA SSB inh – inhibitors of Klebsiella pneumoniae PriA binding to SSB C-terminal tail, primary screen, biochemical, AlphaScreen. PriA–SSB C-terminal tail interaction (Klebsiella pneumoniae). AlphaScreen SSBct-PriA binding, biotinylated peptide. inhibition, % at 33 µM. hit rate 0.6% among 430,000. AID 1272365, 2023; in the data active = inhibition mostly above about 37%, no sharp cut-off; inactive = mostly below about 20%;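 also: plate controls were negative control peptide for no effect and reference peptide for full effect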
GDH-TPI counter-1 – GDH-TPI coupling enzyme inhibitors, primary screen, artefact control for M. tuberculosis FBA inhibitor project, biochemical, absorbance, full deck | hit rate 1.2% among 360,000 | GDH-TPI coupled enzyme counterscreen, NADH absorbance | inhibition, % at 4.8 µM | AID 588335, 2011; in the data active = inhibition above about 30%;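 also: 0% = DMSO wells and 100% = wells lacking the enzyme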
Mtb FBA inh – Mtb FBA enzyme inhibitors, primary screen, biochemical, fluorescence, strain H37Rv | Fructose-bisphosphate aldolase (Mycobacterium tuberculosis (strain ATCC 25618 / H37Rv)), … | purified M. tuberculosis FBA, fluorescence read-out | inhibition, % at 1 µM | hit rate 2.3% among 360,000;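 also: 0% = vehicle and 100% = reference inhibitor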
Mtb UGM inh – M. tuberculosis UGM enzyme inhibitors, primary screen, biochemical, fluorescence polarization, single point | hit rate 0.06% among 320,000 | AID 504406, 2011 | inhibition, % at 10 µM | purified UGM, fluorescence polarization probe displacement; in the data active = inhibition above about 10%, passing the limit was not always enough; inconclusive = no clear call, values can overlap the other calls
Target sequence (P9WIQ1 whole entry, looked up): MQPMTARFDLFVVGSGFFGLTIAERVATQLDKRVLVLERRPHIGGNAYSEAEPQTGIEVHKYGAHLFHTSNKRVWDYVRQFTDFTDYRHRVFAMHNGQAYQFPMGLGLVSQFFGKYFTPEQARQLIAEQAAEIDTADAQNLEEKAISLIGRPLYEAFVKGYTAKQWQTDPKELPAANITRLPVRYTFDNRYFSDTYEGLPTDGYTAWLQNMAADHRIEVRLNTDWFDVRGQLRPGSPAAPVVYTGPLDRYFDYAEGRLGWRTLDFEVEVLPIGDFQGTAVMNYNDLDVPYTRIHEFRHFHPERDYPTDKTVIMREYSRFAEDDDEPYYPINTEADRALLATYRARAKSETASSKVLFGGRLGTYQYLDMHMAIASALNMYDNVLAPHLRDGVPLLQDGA
Mtb bLac sens – beta-lactam sensitization of Mtb H37Rv, H37Rv; M. tuberculosis H37Rv growth with meropenem, percent inhibition; inhibition, % at 25 µM; hit rate 0.27% among 330,000; call rule not given here;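 also: growth measured after seven days incubation then overnight dye step; 0% = bacteria only wells and 100% = bacteria with antibiotic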
Rv3671c protease – Rv3671c serine protease inhibitors, primary screen, biochemical, fluorescence polarization, M. tuberculosis H37Rv; hit rate 0.048% among 320,000; P9WHR9; inhibition, % at 5.96 µM; in the data active = inhibition above about 38%;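 also: extracellular domain of Rv3671c used as enzyme; 0% = enzyme with DMSO and 100% = no enzyme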
Mtb FBA inh conf – M. tuberculosis aldolase blockers, biochemical, fluorescence, strain H37Rv, confirmation. inhibition, % at 1 µM. shares compounds with Mtb FBA inh. purified M. tuberculosis FBA, fluorescence read-out. AID 651616, 2012. hit rate 78% among 5,600;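 also: 0% = vehicle wells and 100% = reference inhibitor wells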
GDH-TPI counter-2 – GDH-TPI coupling enzyme inhibitors, artefact control for M. tuberculosis FBA inhibitor project, biochemical, fluorescence, high throughput; hit rate 81% among 5,600; GDH-TPI coupled enzyme counterscreen; inhibition, % at 1 µM; shares compounds with Mtb FBA inh; in the data active = inhibition above about 10%
Active calls of the source: *; ? = inconclusive; . = no result given; + = active, no number. Rule as the data show it, unless noted: active = inhibition above about 27%; inactive = the rest.

SMILES	PriA SSB inh	GDH-TPI counter-1	Mtb FBA inh	Mtb UGM inh	Mtb bLac sens	Rv3671c protease	Mtb FBA inh conf	GDH-TPI counter-2
COCCn1nnnc1CN(Cc1ccco1)Cc1cc2cc3c(cc2[nH]c1=O)OCO3	-14.6	22.4	47.7*	1.2	-1.5	-5.6	+	+
CCN(CC)CCNc1nc(SC)nc2sc3c(c12)CCN(C)C3	2.8	1.3	41.0*	-0.1	-0.8	-3.6	96.5*	75.1*
O=c1c2ccccc2nc2c3ccccc3c(NCc3ccccn3)nn12	-8.2	2.1	78.6*	-7.3	2.4	-3.1	+	179.6*
COc1ccccc1C(=O)Nc1ccc2c(c1)N(C)C(=O)C(C)(C)CO2	17.0	.	.	.	.	.	.	.
CCOc1ccc(C=Nn2c(-c3ccccc3)n[nH]c2=S)cc1	13.0	.	.	.	.	.	.	.
O=C(CCc1nc2sc3c(c2c(=O)[nH]1)CCCCC3)NCc1ccccn1	-8.0	.	.	.	.	.	.	.
C[C@H]1CCCN(c2nccnc2SCC(=O)Nc2ccc(F)cc2)C1	-14.0	.	.	.	.	.	.	.
O=C(NCc1ccccn1)c1ccc2c(c1)N(Cc1ccccc1)CCS2	13.7	7.2	93.6*	-0.9	0.2	2.1	3.0	0.1
O=C(O)c1ccc2ncc(NC(=O)c3ccc(F)cc3)c(=O)n2c1	0.0	19.8	4.7	0.5	4.2	3.8	.	.
CCOP(=O)(OCC)c1nc(-c2cccc([N+](=O)[O-])c2)oc1N1CCCCC1	2.0	8.3	3.6	3.4	17.4	-5.8	.	.
Cc1c(Br)c(=O)oc2c(Br)c(O)ccc12	-5.2	-6.1	35.9*	1.8	-9.9	0.2	42.7*	28.1*
CCN(CC)CCN(Cc1cc2cc3c(cc2[nH]c1=O)OCO3)C(=S)NCCCN(C)C	7.2	30.4	35.2*	2.5	-14.5	-2.9	30.1*	27.8*
O=C(NC1CCC(Oc2ncc(F)cn2)CC1)c1cc(=O)c2ccccc2o1 (stereo not drawn)	-17.0	.	.	.	.	.	.	.
O=C(Nc1nc2ccccc2s1)c1cc2c(s1)-c1ccccc1OC2	-9.1	2.0	5.7	0.3	6.8	-14.5	.	.
O=C(c1c(F)cccc1Cl)N(Cc1ccco1)C1CCOCC1	-7.0	.	.	.	.	.	.	.
CC(C)c1cc(Cn2c3ccccc3c(=O)n2C(C)C)on1	.	.	102.9*	.	.	.	+	+
CC(=O)OC1CCC2(C)C(COc3ccc4ccc(=O)oc4c3)C(C)(O)CCC2C1(C)C (stereo not drawn)	-4.6	21.6	78.6*	1.6	14.6	-3.1	42.0*	38.4*
COc1ccc(S(=O)(=O)Nc2c(C(=O)O)[nH]c3ccc(OC)cc23)cc1	11.4	2.5	26.9*	2.5	-7.4	-4.0	+	+
CCC(Oc1ccc2c(c1)C(=O)CC(C)(C)O2)C(=O)NCCN1CCCCCC1 (stereo not drawn)	1.3	12.0	59.3*	1.1	-4.0	1.3	-3.0	-6.3
CC(=NNC(=O)c1ccc([N+](=O)[O-])cc1)c1c(O)cc(C)oc1=O	-0.2	.	.	.	.	.	.	.
COc1ccc(-c2cc(C(=O)NCCN3CCOCC3)c3ccccc3n2)cc1	-10.1	17.7	47.0*	-1.6	1.6	5.9	81.1*	93.1*
COc1ccc(-c2cc(N3CCCC3)n3ncnc3n2)cc1	-1.4	18.2	6.2	2.3	-3.2	-0.5	.	.
CCCCCCSc1ccc(-c2nc3ccccn3c2NCCCC)cc1	-20.4	8.1	44.9*	-1.0	99.6	14.5	+	+
CCN(CC)C(=O)c1cc2c(=O)n3cccc(C)c3nc2n1C	-13.6	21.4	56.9*	1.2	1.9	1.2	122.4*	106.8*
O=C(Nc1ccc(S(=O)(=O)Nc2nccs2)cc1)C1CCCN(c2cc(C3CC3)ncn2)C1 (stereo not drawn)	6.0	.	.	.	.	.	.	.
